Test results published in the supplement of paper PMC12494721.
Structures can show the parent of a compound that is named as a salt.

Legend:
Conditions in all cases: incubation time: 27 h, anaerobic, 37 °C;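 for the amine columns active = adjusted P below 0.05 in both replicates with a change the same way and a mean fold change under 0.8 or over 1.25; inactive = the rest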
[1] = tested on: Clostridium sporogenes DSM 1664; assay: growth (OD595) fold change vs plate DMSO controls (fold change (ratio)); higher = more growth
Summary of the method: (§1)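 Growth is the fold change relative to the median of plate DMSO controls. Readings came from anaerobic mGAM cultures in 96-well plates grown for 27 h at 37 °C and read at 595 nm. They were blank-subtracted, corrected for compound background with 20 µM compound solutions in water, and converted to OD with a calibration factor of 5. Values are means of 2 biological replicates, and fold changes above 1.5 were set to NA.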

[2] = tested on: Escherichia coli IAI1; assay: as above
Summary of the method: as §1

[3] = tested on: Klebsiella aerogenes DSM 30053; assay: as above
Summary of the method: as §1

[4] = tested on: Ruminococcus gnavus DSM 108212; assay: as above
Summary of the method: as §1

[5] = tested on: Klebsiella aerogenes DSM 30053; assay: fold change of Histamine concentration vs plate DMSO controls (fold change (ratio)); higher = more amine produced, active = hit call of the paper (significant change in both replicates, either direction)
Summary of the method: (§2)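 Each value is the fold change relative to DMSO-only wells on the same plate. Four gut bacterial strains were grown anaerobically in mGAM at 37 °C for 27 h in 80 µL wells, starting at OD 0.1 before a 1:1 dilution, with compounds at 20 µM final (sweeteners 50 µM). Whole cultures were extracted with cold acetonitrile/methanol containing 0.1% formic acid, centrifuged, and amines were quantified by LC–triple-quadrupole MS (dynamic MRM) against external calibration curves with within-batch drift correction. Values are means of 2 biological replicates.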

[6] = tested on: Clostridium sporogenes DSM 1664; assay: fold change of Tryptamine concentration vs plate DMSO controls (fold change (ratio)); higher = more amine produced, active = hit call of the paper (significant change in both replicates, either direction)
Summary of the method: as §2

[7] = tested on: Ruminococcus gnavus DSM 108212; assay: as above
Summary of the method: as §2

[8] = tested on: Escherichia coli IAI1; assay: fold change of Putrescine concentration vs plate DMSO controls (fold change (ratio)); higher = more amine produced, active = hit call of the paper (significant change in both replicates, either direction)
Summary of the method: as §2

[9] = tested on: Klebsiella aerogenes DSM 30053; assay: as above
Summary of the method: as §2

[10] = tested on: Escherichia coli IAI1; assay: fold change of Cadaverine concentration vs plate DMSO controls (fold change (ratio)); higher = more amine produced, active = hit call of the paper (significant change in both replicates, either direction)
Summary of the method: as §2

[11] = tested on: Klebsiella aerogenes DSM 30053; assay: as above
Summary of the method: as §2

[12] = tested on: Ruminococcus gnavus DSM 108212; assay: fold change of 2-Phenylethylamine concentration vs plate DMSO controls (fold change (ratio)); higher = more amine produced, active = hit call of the paper (significant change in both replicates, either direction)
Summary of the method: as §2

SMILES	growth [1]	growth [2]	growth [3]	growth [4]	fold change of Histamine concentration [5]	fold change of Tryptamine concentration [6]	fold change of Tryptamine concentration [7]	fold change of Putrescine concentration [8]	fold change of Putrescine concentration [9]	fold change of Cadaverine concentration [10]	fold change of Cadaverine concentration [11]	fold change of 2-Phenylethylamine concentration [12]
Nc1nc2n[nH]nc2c(=O)[nH]1 [Azaguanine-8] (20 µM)	0.886	1.05	1.01	0.846	1.04 (inactive)	0.988 (inactive)	0.924 (inactive)	1.01 (inactive)	0.968 (inactive)	1.01 (inactive)	1.03 (inactive)	0.882 (inactive)
C[C@]12CC[C@H]3C(=CCc4cc(O)ccc43)[C@@H]1CCC2=O [Equilin] (20 µM)	0.994	0.964	0.954	1	1.01 (inactive)	1.02 (inactive)	0.996 (inactive)	1.07 (inactive)	0.996 (inactive)	1.03 (inactive)	0.978 (inactive)	0.93 (inactive)
CCCCC[C@H](O)/C=C/[C@H]1[C@H](O)CC(=O)[C@@H]1CCCCCCC(=O)O [Alprostadil] (20 µM)	1.02	0.977	1.01	1.01	1.08 (inactive)	0.957 (inactive)	0.987 (inactive)	1.05 (inactive)	1.01 (inactive)	1.01 (inactive)	0.997 (inactive)	0.985 (inactive)
Cc1cc2cc3c(C)cc(=O)oc3c(C)c2o1 [Trioxsalen] (20 µM)	1.03	1.14	0.991	1.02	1.08 (inactive)	0.974 (inactive)	0.966 (inactive)	1.13 (inactive)	0.997 (inactive)	1.03 (inactive)	0.985 (inactive)	0.936 (inactive)
Nc1nc(CC(=O)Nc2ccc(CCNC[C@H](O)c3ccccc3)cc2)cs1 [Mirabegron] (20 µM)	1.09	1.01	1.13	0.987	0.931 (inactive)	1.02 (inactive)	0.999 (inactive)	0.977 (inactive)	1.01 (inactive)	1.06 (inactive)	1.01 (inactive)	1.05 (inactive)
CN1CCC(=C2c3ccccc3CCc3cccnc32)CC1 [Azatadine maleate] (20 µM)	0.968	0.983	0.994	0.99	1.05 (inactive)	1.14 (inactive)	1.01 (inactive)	1.34 (inactive)	1.01 (inactive)	0.966 (inactive)	1 (inactive)	1.03 (inactive)
NC[C@@H]1O[C@@H](O[C@H]2[C@H](O)[C@@H](O[C@H]3O[C@H](CO)[C@@H](O)[C@H](N)[C@H]3O)[C@H](N)C[C@@H]2N)[C@@H](O)[C@H](O)[C@H]1O [Kanamycin A sulfate] (20 µM)	1.05	1.02	1.02	1.09	0.907 (inactive)	1.06 (inactive)	1.01 (inactive)	1.02 (inactive)	0.977 (inactive)	0.97 (inactive)	1.02 (inactive)	1.03 (inactive)
CCN1CCCC1CNC(=O)c1cc(S(N)(=O)=O)ccc1OC (centres undefined) [Sulpiride] (20 µM)	0.968	1	0.981	1.18	1.05 (inactive)	0.949 (inactive)	1.03 (inactive)	0.997 (inactive)	1.02 (inactive)	1.03 (inactive)	0.991 (inactive)	1.06 (inactive)
CCn1nc(C(=O)O)c(=O)c2cc3c(cc21)OCO3 [Cinoxacin] (20 µM)	0.547	0.0392	0.544	1.06	0.506 (active)	0.724 (active)	1 (inactive)	0.749 (inactive)	1.06 (inactive)	1.61 (active)	1.01 (inactive)	1 (inactive)
CC(=O)NS(=O)(=O)c1ccc(N)cc1 [Sulfacetamide sodic hydrate] (20 µM)	0.934	0.995	0.974	0.888	1.02 (inactive)	0.976 (inactive)	1.06 (inactive)	1.02 (inactive)	0.996 (inactive)	0.98 (inactive)	0.993 (inactive)	1.08 (inactive)
O=C(CCCCCCC(=O)Nc1ccccc1)NO [Vorinostat] (20 µM)	0.808	1.07	0.974	1.04	1.17 (inactive)	0.962 (inactive)	1.05 (inactive)	1.11 (inactive)	0.99 (inactive)	0.99 (inactive)	0.967 (inactive)	1.1 (inactive)
CNCCc1ccccn1 [Betahistine mesylate] (20 µM)	1.26	1	1.02	1.25	0.991 (inactive)	0.994 (inactive)	1.02 (inactive)	1.03 (inactive)	0.995 (inactive)	0.967 (inactive)	0.993 (inactive)	1.01 (inactive)
CC1(C)S[C@@H]2[C@H](NC(=O)C3(N)CCCCC3)C(=O)N2[C@H]1C(=O)O [Cyclacillin] (20 µM)	0	1	1.02	0.0834	0.87 (inactive)	0.0132 (active)	0.0795 (active)	0.887 (inactive)	0.993 (inactive)	1.36 (active)	1 (inactive)	0.0578 (active)
CN1CCN(CCCN2c3ccccc3Sc3ccc(C(F)(F)F)cc32)CC1 [Trifluoperazine dihydrochloride] (20 µM)	1.25	1.08	1.05	0.968	0.886 (inactive)	1.06 (inactive)	0.93 (inactive)	1.04 (inactive)	0.955 (inactive)	1.05 (inactive)	1.03 (inactive)	0.964 (inactive)
C(=C\c1ccccc1)/CN1CCN(C(c2ccccc2)c2ccccc2)CC1 [Cinnarizine] (20 µM)	1.09	0.964	0.991	0.67	0.941 (inactive)	0.969 (inactive)	0.824 (inactive)	0.993 (inactive)	0.998 (inactive)	0.991 (inactive)	1 (inactive)	0.878 (inactive)
COC(=O)C1=C(C#N)NC(C)=C(C(=O)OC(C)C)C1c1cccc([N+](=O)[O-])c1 (centres undefined) [Nilvadipine] (20 µM)	1.01	1.18	0.953	0.932	0.971 (inactive)	1.1 (inactive)	1.24 (inactive)	1.15 (inactive)	0.936 (inactive)	1.03 (inactive)	1.02 (inactive)	1.44 (active)
CC(CN(C)C)CN1c2ccccc2CCc2ccccc21 (centres undefined) [Trimipramine maleate salt] (20 µM)	0.87	0.987	0.974	0.826	0.994 (inactive)	0.985 (inactive)	0.998 (inactive)	0.961 (inactive)	1.01 (inactive)	1.04 (inactive)	1 (inactive)	1.02 (inactive)
CCc1oc2ccccc2c1C(=O)c1cc(I)c(O)c(I)c1 [Benziodarone] (20 µM)	0.283	0.975	1.01	0.707	1.03 (inactive)	0.0565 (active)	0.468 (active)	1.03 (inactive)	1.01 (inactive)	1.05 (inactive)	1.01 (inactive)	0.489 (inactive)
NC[C@@H]1O[C@H](O[C@H]2[C@@H](O)[C@H](O[C@@H]3[C@@H](O)[C@H](N)C[C@H](N)[C@H]3O[C@H]3O[C@H](CN)[C@@H](O)[C@H](O)[C@H]3N)O[C@@H]2CO)[C@H](N)[C@@H](O)[C@@H]1O [Neomycin sulfate] (20 µM)	0.902	0.997	1.02	0.938	0.893 (inactive)	1.16 (inactive)	1.08 (inactive)	0.954 (inactive)	0.966 (inactive)	0.897 (inactive)	1.02 (inactive)	1.11 (inactive)
O=C(O)CN(CCN(CC(=O)O)CC(=O)O)CCN(CC(=O)O)CC(=O)O [Pentetic acid] (20 µM)	1.27	1.04	1.04	1.05	1.08 (inactive)	1.02 (inactive)	1.01 (inactive)	0.998 (inactive)	1.02 (inactive)	0.992 (inactive)	0.989 (inactive)	0.997 (inactive)
CN(C)[C@@H]1C(=O)C(C(=O)NCNCCCC[C@H](N)C(=O)O)=C(O)[C@@]2(O)C(=O)C3=C(O)c4c(O)cccc4[C@@](C)(O)[C@H]3C[C@@H]12 [Lymecycline] (20 µM)	0.746	1.23	0.995	0.941	1.05 (inactive)	0.933 (inactive)	0.996 (inactive)	1.2 (inactive)	1.03 (inactive)	1.11 (inactive)	0.999 (inactive)	1.02 (inactive)
CN(C)c1ccc2nc3ccc(=[N+](C)C)cc-3sc2c1 [Methylene blue] (20 µM)	0.774	0.466	0.42	0.00745	0.942 (inactive)	0.998 (inactive)	1.02 (inactive)	0.965 (inactive)	0.928 (inactive)	0.941 (inactive)	0.989 (inactive)	1.09 (inactive)
